# Assay results as given in PubChem BioAssay (NCATS).
# Inconclusive results are not listed. Unmarked numbers belong to inactive results. The source made the active and inactive calls. Unless noted, calls come from the whole dose curve; as a rule, active = well fitted inhibition curve with a large enough effect; inconclusive = small, poorly fitted or top-dose-only effect; inactive = no such curve, though single readings can be large or run the other way.
# System: not listed separately
# Test: S16 Schwann cell PMP22 intronic element beta-lactamase assay (AID 624044; calls by dose curve;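 note: 0% = DMSO and -100% = potassium clavulanate positive control; nearly all actives have a fitted effect of over 15% in size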)
# Conditions: S16 rat Schwann cells, PMP22 element beta-lactamase FRET, 24 h; series mostly up to 38.3 µM; ratio activity, negative = inhibition: at the top concentration
# Summary of the method: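 Rat S16 Schwann cells with beta-Lac driven by a PMP22 intronic element, compound-treated 24 h at 37 °C. LiveBLAzer FRET B/G read: 460 nm normalized to potassium clavulanate vs DMSO; 535 nm FRET as viability; concentration-effect curves classified.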
row,SMILES,"ratio activity, negative = inhibition"
1,CCCN1CCC[C@H](c2cccc(O)c2)C1,-0.254%
2,CC(C)NC(C)Cc1ccc(I)cc1 (configuration not stated),-8.02%
3,C[C@]12CCC(=O)C(O)=C1CC[C@@H]1[C@H]3CCC(=O)[C@@]3(C)CC[C@@H]12,2.41%
4,NC(=O)CN1CC(O)CC1=O (configuration not stated),0.0563%

# Target: Glutaminase kidney isoform, mitochondrial (Homo sapiens) (UniProt O94925)
# Sequence (O94925 whole entry, looked up, canonical isoform): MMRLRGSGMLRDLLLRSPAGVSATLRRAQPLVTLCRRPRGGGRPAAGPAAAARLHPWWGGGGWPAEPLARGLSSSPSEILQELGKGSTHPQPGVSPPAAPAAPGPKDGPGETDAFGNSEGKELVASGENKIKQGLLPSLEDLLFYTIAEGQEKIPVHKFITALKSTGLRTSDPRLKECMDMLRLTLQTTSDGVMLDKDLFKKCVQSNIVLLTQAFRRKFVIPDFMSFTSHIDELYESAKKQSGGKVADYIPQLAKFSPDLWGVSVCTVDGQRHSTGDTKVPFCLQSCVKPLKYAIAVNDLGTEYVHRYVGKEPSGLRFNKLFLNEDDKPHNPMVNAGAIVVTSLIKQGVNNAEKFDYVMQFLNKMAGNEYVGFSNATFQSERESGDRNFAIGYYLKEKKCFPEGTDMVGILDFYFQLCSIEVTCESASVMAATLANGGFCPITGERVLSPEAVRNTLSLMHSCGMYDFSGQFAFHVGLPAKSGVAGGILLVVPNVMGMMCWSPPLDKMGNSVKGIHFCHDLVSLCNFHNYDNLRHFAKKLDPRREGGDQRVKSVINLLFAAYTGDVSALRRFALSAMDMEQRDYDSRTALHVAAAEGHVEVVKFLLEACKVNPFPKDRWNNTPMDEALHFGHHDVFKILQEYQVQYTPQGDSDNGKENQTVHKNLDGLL
# Test: qHTS for Inhibitors of Glutaminase (GLS): LOPAC Validation (AID 624146); note: nearly all actives have a fitted effect of over 60% in size; note: potency is the fitted concentration of half-maximal effect;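 for activity change, negative = inhibition: glutamate product detected by oxidase and peroxidase coupled Amplex red fluorescence gain; % is set by controls: 0 for no effect and ±100 for the full control effect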
# Conditions: glutaminase enzyme activity inhibition; series mostly up to 46.1 µM; activity change, negative = inhibition: at the top concentration
# Summary of the method: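 Human kidney-isoform GLS in 45 mM KH2PO4 pH 8.2, 0.02% Tween-20, with compound, started with 1mM L-Glutamine (added stock). Glutamate oxidase/HRP/Amplex red coupled fluorescence read at start and after 30 min at RT.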
SMILES,"activity change, negative = inhibition",Potency
NCc1cc(=O)[nH]o1,119%,–
NCCc1c[nH]c2ccccc12,-2.09%,–
NC(N)=NOCCC(N)C(=O)O (configuration not stated),-17.9%,–
S=C(NC1CCCCC1)N1CCC(c2cnc[nH]2)CC1,-11.2%,–
CCCN1CCC[C@H](c2cccc(O)c2)C1,37.6%,–
CC(=O)NCCc1c[nH]c2ccccc12,0.465%,–
NCCc1c[nH]c2ccc(O)cc12,-31.9%,–
CC(C)NC(C)Cc1ccc(I)cc1 (configuration not stated),-3.65%,–
NC(CP(=O)(O)O)C(=O)O (configuration not stated),-11.5%,–
C[C@@H]1O[C@H](C[N+](C)(C)C)C[C@H]1O,-14.5%,–
c1ccc(CCCN2CCN(CCOC(c3ccccc3)c3ccccc3)CC2)cc1,161%,–
O=C(O)Cc1cnc[nH]1,264%,–
C[C@]12N[C@H](Cc3ccccc31)c1ccccc12,-0.0204%,–
O=C(O)[C@@H]1CCN1,-4.01%,–
c1ccc2sc(C3(N4CCCCC4)CCCCC3)cc2c1,-13.1%,–
COc1ccc2c(c[n+](C)c3c4cc5c(cc4ccc23)OCO5)c1OC,–,3.16 µM (active)
C[N+]1(C)C2CCC1CC(OC(=O)C(CO)c1ccccc1)C2 (configuration not stated),–,inactive
Oc1ccc2c3c1O[C@H]1c4[nH]c5c(c4C[C@@]4(O)[C@@H](C2)N(CC2CC2)CC[C@]314)C[C@@]1(O)[C@H]2Cc3ccc(O)c4c3[C@@]1(CCN2CC1CC1)[C@H]5O4,–,12.6 µM (active)
